Laboratory results from PubChem BioAssay (NCATS).
Inconclusive results are not listed. A call without a number means that no potency is given here. A number with no mark means an inactive call. Calls of active or inactive are those of the source. Calls come from the whole dose curve; as a rule, active = well fitted inhibition curve with a large enough effect; inconclusive = small, poorly fitted or top-dose-only effect; inactive = flat fitted curve, though single readings scatter.

Columns and labels:
NIH3T3 [1] = experiment: Cytotoxic Profiling of Annotated Libraries Using Quantitative High-Throughput Screening (AID 1296008); settings: Five cell lines viability, CellTiter-Glo ATP luminescence, 48-72 h; max response: active compounds read low
In short: (§1)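 Compounds were pin-transferred onto cells and incubated 48 or 72 hr at 37 degree Celsius, 95% humidity. CellTiter-Glo was added, plates sat 10 min at room temperature, then ATP-coupled luminescence was imaged as the viability read-out.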

CRL-7250 = normal cell line; experiment: qHTS assay to identify novel small-molecules to repurpose for Merkel cell carcinoma treatment (AID 1296009); settings: MCC and control cell lines, CellTiter-Glo viability, 72 h; at 44.8 µM (top of the series) unless noted
In short: (§2)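 Cells exposed to NPC (8-point) and MIPE (11-point) compound dilutions for 72 hr at 37 degree celsius; viability read by CellTiter-Glo luminescence, normalized to no-cell and DMSO in-plate controls.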

HACAT = experiment: as above; settings: MCC and control cell lines, CellTiter-Glo viability, 72 h; at 44.8 µM (top of the series) unless noted
In short: as §2

HEK293T = experiment: as above; settings: MCC and control cell lines, CellTiter-Glo viability, 72 h; at 44.8 µM (top of the series) unless noted
In short: as §2

NIH3T3 [2] = experiment: as above; settings: MCC and control cell lines, CellTiter-Glo viability, 72 h; at 44.8 µM (top of the series) unless noted
In short: as §2

KB-3-1 = experiment: Cytotoxic Profiling of Annotated Libraries Using Quantitative High-Throughput Screening (AID 1296008); settings: Five cell lines viability, CellTiter-Glo ATP luminescence, 48-72 h; max response: active compounds read low
In short: as §1

MCC-13 = experiment: qHTS assay to identify novel small-molecules to repurpose for Merkel cell carcinoma treatment (AID 1296009); settings: MCC and control cell lines, CellTiter-Glo viability, 72 h
In short: as §2

MCC-26 = experiment: as above; settings: MCC and control cell lines, CellTiter-Glo viability, 72 h
In short: as §2

MKL-1 = experiment: as above; settings: MCC and control cell lines, CellTiter-Glo viability, 72 h
In short: as §2

MKL-2 = experiment: as above; settings: MCC and control cell lines, CellTiter-Glo viability, 72 h
In short: as §2
Note: nearly all actives have a fitted effect of over 60% in size.
Potency is the fitted concentration of half-maximal effect.

Clc1ccc(OCC2=NCCN2)cc1Cl
outcome (NIH3T3 [1]): inactive | outcome (CRL-7250): inactive | outcome (HACAT): inactive | outcome (HEK293T): inactive | outcome (NIH3T3 [2]): inactive

CN(C(=O)Cc1ccccc1)C(CN1CCCC1)c1ccccc1 (centres undefined)
max response (KB-3-1): -9.97% | outcome (NIH3T3 [1]): inactive | outcome (NIH3T3 [2]): inactive

COC1=CC(=O)O[C@@H](/C=C/c2ccccc2)C1
outcome (NIH3T3 [1]): inactive | outcome (HACAT): inactive | outcome (NIH3T3 [2]): inactive

OC1(c2ccc(Cl)cc2)c2ccccc2C2=NCCN21 (centres undefined)
outcome (NIH3T3 [1]): inactive | outcome (CRL-7250): inactive | outcome (NIH3T3 [2]): inactive

CC1=C2C[C@H]3[C@@H](CC=C4C[C@@H](O)CC[C@@]43C)[C@@H]2CC[C@]12O[C@@H]1C[C@H](C)CN[C@H]1[C@H]2C
outcome (NIH3T3 [1]): inactive | outcome (HEK293T): inactive | outcome (NIH3T3 [2]): inactive

CO[C@@H]1[C@H](O)[C@@H](O[C@@H]2C[C@H]3CC[C@@H]4C(CC[C@]5(C)[C@@H](C6=CC(=O)OC6)CC[C@]45O)[C@@]3(C)[C@H](O)C2)O[C@H](C)[C@@H]1O[C@@H]1O[C@H](CO)[C@@H](O)[C@H](O)[C@H]1O (some centres undefined)
Potency (KB-3-1): 0.432 µM (active) | outcome (NIH3T3 [1]): inactive | outcome (NIH3T3 [2]): inactive [at 17.4 µM]

CO[C@H]1[C@H](O)[C@H](O[C@H]2CC[C@]3(C)C4CC[C@]5(C)[C@H](C6=CC(=O)OC6)CC[C@]5(O)C4CC[C@@H]3C2)O[C@@H](C)[C@@H]1O (some centres undefined)
Potency (KB-3-1): 0.0893 µM (active) | outcome (NIH3T3 [1]): inactive | outcome (NIH3T3 [2]): inactive [at 17.4 µM]

C[CH2][Hg][S]c1ccccc1C(=O)O
Potency (KB-3-1): 7.31 µM (active) | Potency (MCC-13): 15 µM (active) | Potency (MCC-26): 15 µM (active) | Potency (MKL-1): 2.99 µM (active) | Potency (MKL-2): 0.944 µM (active)

CC(=O)OC12C(O)C(C)C3(O)C4C=C(C)C(=O)C4CC(CO)=CC3C1C2(C)C (centres undefined)
outcome (KB-3-1): inactive | outcome (NIH3T3 [1]): inactive | outcome (NIH3T3 [2]): inactive [at 17.4 µM]

COC1CC(O[C@H]2CC[C@@]3(C)C(=CCC4C3C(O)[C@@H](O)[C@]3(C)[C@@H](C(C)=O)CC[C@]43O)C2)OC(C)C1OC1CC(OC)C(OC2OC(C)C(O)C(O)C2O)C(C)O1 (some centres undefined)
outcome (NIH3T3 [1]): inactive | outcome (HACAT): inactive [at 9.27 µM] | outcome (HEK293T): inactive [at 9.27 µM] | outcome (NIH3T3 [2]): inactive [at 9.27 µM]

COC1CC(O[C@H]2CC[C@]3(C=O)C4CC[C@]5(C)[C@@H](C6=CC(=O)OC6)CC[C@]5(O)[C@@H]4CC[C@]3(O)C2)OC(C)C1O[C@@H]1O[C@H](CO)[C@@H](O)[C@H](O)[C@H]1O (some centres undefined)
outcome (NIH3T3 [1]): inactive | outcome (NIH3T3 [2]): inactive [at 17.4 µM]

COC1=CC(=O)O[C@@H](CCc2ccccc2)C1
outcome (NIH3T3 [1]): inactive | outcome (CRL-7250): inactive | outcome (NIH3T3 [2]): inactive

Cc1cn(C[C@H](N)C(=O)O)c(=O)n(Cc2cc(-c3ccccc3)sc2C(=O)O)c1=O
outcome (KB-3-1): inactive | outcome (NIH3T3 [1]): inactive | outcome (NIH3T3 [2]): inactive

COC1CC(OC2CCC3(C=O)C(CCC4C3CCC3(C)C(C5=CC(=O)OC5)CCC43O)C2)OC(C)C1OC1OC(CO)C(O)C(O)C1O (centres undefined)
Potency (KB-3-1): 0.343 µM (active) | outcome (NIH3T3 [1]): inactive | outcome (NIH3T3 [2]): inactive [at 17.4 µM]

C[C@]12CC[C@@H](O)C[C@H]1CC[C@@H]1[C@@H]2CC[C@]2(C)C(=O)CC[C@@H]12
outcome (KB-3-1): inactive | outcome (NIH3T3 [1]): inactive | outcome (NIH3T3 [2]): inactive
